# Several values for one entry are separate records, joined by “and”; a condition that tells them apart may be missing. Equal values may be shown once. The whole screen tested about 360,000 compounds, of which about 340 (0.094%) were called active. Cut-off read from the data, not from the text of the source: active = inhibition above about 40%; inconclusive = no clear call, values can overlap the other calls; inactive = below that. Only a selection was taken, and actives are over-represented in it overall. Some compounds were tested as several samples or in several runs, with calls that do not always agree.
# System: 7,8-diaminopelargonic acid synthase BioA (Mycobacterium tuberculosis)
# Test: M. tuberculosis BioA enzyme inhibitors, primary screen, biochemical, plate reader, single point, HTS (AID 602481)
# Conditions: purified M. tuberculosis BioA enzyme, at 9.99 µM, stronger effect = higher value
row,SMILES,inhibition
1,C=CCn1c(SCc2cc(C(=O)OC)c(C)o2)nnc1-c1ccncc1,5.32% (inactive)
2,CN1C(=O)c2cc(NC(=O)Nc3ccccc3F)ccc2OC[C@H]2O[C@@H](CC(=O)Nc3cccc(Cl)c3)CC[C@@H]21,4.99% (inactive)
3,CCCN1C[C@H](C)[C@@H](OC)CN(C)C(=O)c2ccc(NC(=O)c3cnccn3)cc2OC[C@H]1C,-1.47% (inactive)
4,CCC(=O)Nc1ccc2c(c1)C(=O)N(C)C[C@H](OC)[C@H](C)CN(C(=O)c1ccccn1)[C@@H](C)CO2,-2.41% (inactive)
5,CC(C)CC#Cc1cnc2c(c1)C(=O)N([C@@H](C)CO)C[C@H](C)[C@@H](CN(C)Cc1ccccc1C(=O)O)O2,-0.715% (inactive)
6,CO[C@H](CN(C)S(=O)(=O)c1ccc(Cl)cc1)[C@@H](C)CN(Cc1ccccc1Cl)[C@H](C)CO,-0.783% (inactive)
7,Cc1n[nH]c(=O)n1-c1ccc(Oc2ccccc2)cc1,-2.98% (inactive)
8,CO[C@@H](CN(C)C(=O)c1ccc2c(c1)OCO2)[C@@H](C)CN([C@H](C)CO)S(=O)(=O)c1ccccc1,3.78% (inactive)
9,CO[C@H]1CN(C)C(=O)c2ccc(NS(=O)(=O)c3cn(C)cn3)cc2OC[C@H](C)N(C)C[C@H]1C,-1.67% (inactive)
10,CN(C)CC(=O)Nc1ccc2c(c1)[C@H]1C[C@@H](CC(=O)NCc3ccc(Cl)cc3)O[C@@H](CO)[C@H]1O2,0.123% (inactive)
11,CC(=O)c1ccc(N2CCN(C(=O)c3ccc4nc[nH]c4c3)CC2)cc1,57% (active)
12,COCCNC(=O)C[C@H]1C=C[C@@H](NS(=O)(=O)c2ccc(C)cc2)[C@@H](CO)O1,-2.72% (inactive)
13,CC(C)(C)C1CCc2c(sc3nc(SCC(N)=O)nc(N)c23)C1 (stereo not drawn),7.83% (inactive)
14,CC(C)(C)[S@@](=O)N1Cc2cc(C(=O)N3CCCCC3)nc(-c3cccc(-c4cccc(C#N)c4)c3)c2[C@H]1CCO,0.956% (inactive)
15,CNC(=O)C[C@H]1CC[C@@H]2[C@H](COc3ccc(NC(=O)Nc4cccc(F)c4)cc3C(=O)N2C)O1,32% (inactive)
16,CC(=O)N[C@@H]1C=C[C@H](CC(=O)NCC2CCCCC2)O[C@H]1CO,-0.006% (inactive)
17,CCCN1[C@H](C(=O)NCC)[C@@H](CO)[C@@H]2Cn3c(ccc(C4=CCCC4)c3=O)[C@@H]21,-0.389% (inactive)
18,CCCN1[C@H](C(=O)N2CCOCC2)[C@@H](CO)[C@@H]2Cn3c(ccc(/C=C/c4ccccc4)c3=O)[C@@H]21,-3.1% (inactive)
19,O=C(C[C@H]1CC[C@H](NC(=O)c2ccc3c(c2)OCO3)[C@H](CO)O1)NCc1ccc(Oc2ccccc2)cc1,2.15% (inactive)
20,O=C(C[C@@H]1CC[C@@H]2[C@H](COC[C@H](O)CN2S(=O)(=O)c2ccc(Oc3ccccc3)cc2)O1)NCCN1CCCCC1,9.19% (inactive)
21,Cc1ccc(Cn2c(C)c3cnn(CC(=O)NCCN4CCOCC4)c(=O)c3c2C)cc1,11.4% (inactive)

row,SMILES,inhibition
1,CN1c2ccc(-c3ccccc3)cc2[C@H]2[C@H](CCN2C(=O)Cc2ccccn2)[C@H]1CO,50.1% (active)
2,CCC(=O)Nc1ccc2c(c1)C(=O)N(C)[C@@H]1CC[C@H](CC(=O)NCc3ccccc3)O[C@H]1CO2,-0.647% (inactive)
3,COc1ccc(S(=O)(=O)N(C)C[C@@H]2OCCCC[C@H](C)Oc3ccc(NC(=O)Nc4ccccc4)cc3C(=O)N([C@H](C)CO)C[C@H]2C)cc1,-0.37% (inactive)
4,CC(=O)OCC(=O)C1(O)CCC2C3CC(C)C4=CC(=O)CCC4(C)C3C(O)CC21C (stereo not drawn),-0.825% (inactive)
5,CC(=O)Nc1ccccc1-c1cn(CC(=O)N2CCOCC2)nn1,-2.47% (inactive)
6,CN(C)CC(=O)N1[C@H](C(=O)NC2CCC2)[C@@H](CO)[C@@H]2Cn3c(ccc(-c4ccc(F)cc4)c3=O)[C@@H]21,-3.07% (inactive)
7,C[C@H](CO)N1C[C@H](C)[C@H](CN(C)CC2CCCC2)Oc2ncc(-c3ccc(F)cc3)cc2C1=O,-5.25% (inactive)
8,O=C(Nc1ccc2c(c1)OCO2)N[C@H]1CC[C@H](CCNC(=O)C2CCC2)O[C@@H]1CO,5.56% (inactive)
9,COc1c(C=O)c(CCN(C)C(=O)c2ccc(F)cc2)cc2c1OCO2,48.4% (active)
10,C[C@@H]1CN([C@@H](C)CO)C(=O)c2cc(NS(=O)(=O)c3cn(C)cn3)ccc2O[C@@H](C)CCCCO[C@H]1CN(C)S(=O)(=O)c1cccs1,0.052% (inactive)
11,O=C(C[C@@H]1C[C@H]2c3cc(NC(=O)CC4CC4)ccc3O[C@H]2[C@@H](CO)O1)NCc1ccc2c(c1)OCO2,-1.7% (inactive)
12,Cc1ccc(S(=O)(=O)Nc2ccc3c(c2)CC(=O)N([C@@H](C)CO)C[C@H](C)[C@H](CN(C)Cc2ccc(C(=O)Nc4ccccc4N)cc2)O3)cc1,-1.91% (inactive)
13,Cc1ccccc1S(=O)(=O)N1[C@H](CO)[C@@H](c2ccc(-c3ccccc3)cc2)[C@@H]1C#N,-1.28% (inactive)
14,O=C(NCCN1CCCC1)[C@@H]1N[C@@H]2c3ccc(-c4ccccc4)c(=O)n3C[C@@H]2[C@H]1CO,-0.384% (inactive)
15,CCCc1cn(CC[C@@H]2CC[C@@H](NC(=O)CCN3CCCCC3)[C@H](CO)O2)nn1,-2.51% (inactive)
16,CN(C)C(=O)c1cccc(-c2ccc3c(c2)[C@H]2[C@H](CCN2C(=O)c2cccnc2)[C@H](CO)N3)c1,19.8% (inactive)
17,O=C(C[C@@H]1C[C@@H]2c3cc(NC(=O)C4CCC4)ccc3O[C@@H]2[C@@H](CO)O1)NCc1ccccc1,-1.79% (inactive)
18,CN1C(=O)c2cc(NC(=O)c3ccc(F)c(F)c3)ccc2OC[C@H]2O[C@@H](CC(=O)N3CCCCC3)CC[C@H]21,4.19% (inactive)
19,CCNC(=O)Nc1ccc2c(c1)C(=O)N(C)[C@@H]1CC[C@@H](CC(=O)NCCOC)O[C@@H]1CO2,0.346% (inactive)
20,CC(C)NC(=O)N1[C@@H]2CN(C(=O)C3CCCCC3)c3ccccc3[C@@H]2[C@@H]1CO,-4.4% (inactive)
21,C=CCn1c(SCC(=O)NCCCO)nc2sc3c(c2c1=O)CCC3,2.06% (inactive)

row,SMILES,inhibition
1,CCC(=O)N1C[C@@H](C)[C@@H](OC)CN(C)C(=O)c2ccc(NC(=O)C3CCCCC3)cc2OC[C@H]1C,-0.504% (inactive)
2,C[C@@H]1CCCCO[C@@H](CN(C)C(=O)Nc2ccc3c(c2)OCO3)[C@H](C)CN([C@H](C)CO)C(=O)c2cc(NC(=O)CCCN(C)C)ccc2O1,1.19% (inactive)
3,Cc1ccc(S(=O)(=O)N(C)C[C@@H]2Oc3ccc(NS(=O)(=O)c4ccc(F)cc4)cc3CC(=O)N([C@@H](C)CO)C[C@H]2C)cc1,2.21% (inactive)
4,C[C@@H]1CN([C@@H](C)CO)C(=O)Cc2cc(NC(=O)C3CCCCC3)ccc2O[C@H]1CN(C)C(=O)Nc1ccccc1,0.073% (inactive)
5,Cc1nc2c(-c3ccc(F)cc3)c(C)nn2c(C)c1CCC(=O)NCc1ccco1,-0.947% (inactive)
6,Cc1noc(C)c1S(=O)(=O)N(C)C[C@@H]1Oc2c(NS(=O)(=O)c3cn(C)cn3)cccc2C(=O)N([C@@H](C)CO)C[C@H]1C,-0.608% (inactive)
7,CCC(=O)Nc1ccc2c(c1)C(=O)N(C)C[C@H](OC)[C@H](C)CN(C(=O)C1CCC1)[C@@H](C)CO2,1.3% (inactive)
8,C[C@H](CO)N1C[C@H](C)[C@@H](CN(C)CC2CCCCC2)Oc2ccc(NS(=O)(=O)c3cccs3)cc2CC1=O,3.51% (inactive)
9,COc1ccc(-c2ccc3c(c2)[C@@H]2[C@@H](CCN2C(=O)Cc2ccccn2)[C@H](CO)N3C)cc1,-0.705% (inactive)
10,COc1ccc(NC(=O)N(C)C[C@H]2OCCCC[C@H](C)Oc3ccc(NC(=O)c4ccncc4)cc3C(=O)N([C@H](C)CO)C[C@@H]2C)cc1,-0.437% (inactive)
11,COCCN(C[C@H]1[C@H](c2ccccc2)[C@@H](CO)N1C(C)=O)C(=O)c1cccnc1,4.64% (inactive)
12,CCC(=O)N1[C@H](C(=O)NCc2ccc(F)cc2)[C@@H](CO)[C@@H]2Cn3c(ccc(C4=CCCCC4)c3=O)[C@@H]21,-2.21% (inactive)
13,COc1ccc(NC(=O)Nc2ccc3c(c2)[C@H]2C[C@H](CC(=O)NC4CCCCC4)O[C@H](CO)[C@H]2O3)cc1,0.43% (inactive)
14,CC1(C)CC(=O)C=C(c2ccc(Cl)c(C(F)(F)F)c2)C1,-0.352% (inactive)
15,CC(C)NC(=O)Nc1cccc2c1O[C@@H](CN(C)Cc1ccc(C(=O)O)cc1)[C@@H](C)CN([C@H](C)CO)C2=O,-3.95% (inactive)
16,COc1ccc(S(=O)(=O)N(C)C[C@H]2Oc3c(NS(=O)(=O)c4ccc(F)cc4)cccc3C(=O)N([C@H](C)CO)C[C@H]2C)cc1,-2.2% (inactive)
17,C[C@@H]1CN([C@H](C)CO)C(=O)c2cc(-c3ccccc3)cnc2O[C@H]1CN(C)C(=O)Nc1ccccc1,4.24% (inactive)
18,COc1ccc(S(=O)(=O)N(C)C[C@H]2OCCCC[C@H](C)Oc3ccc(NS(=O)(=O)c4c(C)noc4C)cc3C(=O)N([C@@H](C)CO)C[C@@H]2C)cc1,-0.18% (inactive)
19,C/C=C/c1ccc2c(c1)O[C@@H](CN(C)S(C)(=O)=O)[C@@H](C)CN([C@H](C)CO)S2(=O)=O,3.09% (inactive)
20,Cc1noc(C)c1S(=O)(=O)Nc1ccc2c(c1)C(=O)N([C@H](C)CO)C[C@H](C)[C@H](CN(C)C(=O)NC1CCCCC1)OCCCC[C@H](C)O2,-0.981% (inactive)
21,CCC(CO)Oc1cc(NC(=O)c2cccc(F)c2)c2ncn(C(C)C)c2c1 (stereo not drawn),20.8% (inactive) and 67.8% (active)

# — PubChem BioAssay AID602481 (Broad Institute, 2012)
